{"source": "paper PMC10726135", "about": "“HNF4α isoforms regulate the circadian balance between carbohydrate and lipid metabolism in the liver”", "note": "Whole data set: some 18,000 sequences, median “log2 normalized intensity” near 0.36, cut for the highest 2% near 7.3. The entries come from a sample that favours the highest values as a whole."}
{"molecular_target": "T1, HNF4alpha8 (COS-7 nuclear extract) (Homo sapiens, UniProt P41235-5 1-452)", "T1 sequence": "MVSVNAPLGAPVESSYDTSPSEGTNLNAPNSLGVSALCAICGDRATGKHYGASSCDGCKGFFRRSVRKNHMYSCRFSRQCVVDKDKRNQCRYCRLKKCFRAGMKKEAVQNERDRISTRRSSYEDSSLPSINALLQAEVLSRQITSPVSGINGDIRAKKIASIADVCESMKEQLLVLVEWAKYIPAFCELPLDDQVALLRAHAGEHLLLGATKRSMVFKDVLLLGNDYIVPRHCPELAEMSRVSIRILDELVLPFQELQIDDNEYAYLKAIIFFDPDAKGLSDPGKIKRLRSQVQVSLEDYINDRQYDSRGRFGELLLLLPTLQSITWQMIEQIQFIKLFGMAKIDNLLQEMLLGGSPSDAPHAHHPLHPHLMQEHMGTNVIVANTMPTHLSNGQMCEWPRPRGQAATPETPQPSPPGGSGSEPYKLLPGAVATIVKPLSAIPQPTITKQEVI", "assay": "protein-binding microarray; COS-7 nuclear extract on double-stranded Agilent 4x180k PBM; binding buffer, salt, pH and temperature not given in the material; high values mean tight binding", "details": "chain copies: 2; label: 3' end of strand 1 on the slide; dsDNA, one strand shown", "procedure,_shortened": "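Nuclear extracts came from COS-7 cells transiently transfected by CaPO4 with a human HNF4α isoform expression vector. They were applied to a custom Agilent SurePrint G3 4x180k array of ~60-nt oligonucleotides, made double-stranded, with ~44,000 test sequences spotted in quadruplicate. Bound HNF4α was imaged at 2-µm resolution on an Agilent G2565CA scanner. Binding signal was taken as background-corrected, normalized gProcessedSignal from Agilent software.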", "units": {"binding signal": "log2 normalized intensity"}}
{"sequence": "GGCGAGTGTGCAATTAGAGCAAAGGTTACTGCCTAGGGAGATTAGAGTATCGGTCGA", "binding signal": 3.57}
{"sequence": "TCCTGCCTTGGAGAAGTGAACTTTGCCCTCGCCTAGGGAGATTAGAGTATCGGTCGA", "binding signal": 10.7}
{"sequence": "TCTGTCTGAGACCACTTAAGCCTGGAATTCGCCTAGGGAGATTAGAGTATCGGTCGA", "binding signal": -0.0786}
{"sequence": "CATTCTCTAATCAGGTCGCTGCCTGCCCCTGCCTAGGGAGATTAGAGTATCGGTCGA", "binding signal": 3.39}
{"sequence": "GAGGACTTTGGCCTTTTGTGAGATATGGACGCCTAGGGAGATTAGAGTATCGGTCGA", "binding signal": 4.16}
{"sequence": "CCTTTGAGATAGCTATGATTATCCTTATCTGCCTAGGGAGATTAGAGTATCGGTCGA", "binding signal": -0.293}
{"sequence": "TTATGTACTTAGTGTTTTATGTGTATTTACGCCTAGGGAGATTAGAGTATCGGTCGA", "binding signal": 2.09}
{"sequence": "CTGTTTGACCAAAGCTACTCATCATGAACTGCCTAGGGAGATTAGAGTATCGGTCGA", "binding signal": 0.948}
{"sequence": "ATGACCTTTGACTGAGATGGGAGCAGTGCTGCCTAGGGAGATTAGAGTATCGGTCGA", "binding signal": 3.52}
{"sequence": "TCTGATGCCATGATAAGCAGTGTGGACTTTGCCTAGGGAGATTAGAGTATCGGTCGA", "binding signal": 7.54}
{"sequence": "TTGGACTTTGTACATTCCAAATACGATAATGCCTAGGGAGATTAGAGTATCGGTCGA", "binding signal": 5.9}
{"sequence": "CAAAAATGATACCCCAGAGTACAGCACTTTGCCTAGGGAGATTAGAGTATCGGTCGA", "binding signal": 1.2}
{"sequence": "TGCATGCAAAAAGGCTGACCTTTGACTCTCGCCTAGGGAGATTAGAGTATCGGTCGA", "binding signal": 8.15}
{"sequence": "GAGAGTTTTCCTTGGCTGTGCTGCCCTTTGGCCTAGGGAGATTAGAGTATCGGTCGA", "binding signal": 4.01}
{"sequence": "CCTGATGACAACTGAATGTGACCTTTTGGAGCCTAGGGAGATTAGAGTATCGGTCGA", "binding signal": 6.26}
{"sequence": "TAATTGCCCTTTGCCCTTTGCCCAACCCTCGCCTAGGGAGATTAGAGTATCGGTCGA", "binding signal": 7.74}
{"sequence": "AGGCTGGGGCCCCATCGACCTTTGCTCCCGGCCTAGGGAGATTAGAGTATCGGTCGA", "binding signal": 10.5}
{"sequence": "GTTCAAACTTTATTTGATGATGAAGCAACAGCCTAGGGAGATTAGAGTATCGGTCGA", "binding signal": 0.662}
{"sequence": "TCACAATGGGGCATGACTTGTTATCACCTGGCCTAGGGAGATTAGAGTATCGGTCGA", "binding signal": 0.285}
{"sequence": "TTATCAGGACTTTGTGATTACATTGAGTCCGCCTAGGGAGATTAGAGTATCGGTCGA", "binding signal": 1.97}
{"sequence": "GTTGGTTTCTGGGATTTGTACAAGTGATTGGCCTAGGGAGATTAGAGTATCGGTCGA", "binding signal": 1.63}
{"sequence": "CACTCTGGTGCCCTCTGAGTGTTTGACCTTGCCTAGGGAGATTAGAGTATCGGTCGA", "binding signal": 5.61}
{"sequence": "ATGACCTTTACCCCCATTTGGTAATGGGCCGCCTAGGGAGATTAGAGTATCGGTCGA", "binding signal": 5.46}
{"sequence": "ACATTAATCAGTCGCGTATCTGACTTTATCGCCTAGGGAGATTAGAGTATCGGTCGA", "binding signal": 0.606}
{"sequence": "TGGACTTTGCACTAAAAGCCATGAGAAGGTGCCTAGGGAGATTAGAGTATCGGTCGA", "binding signal": 5.41}
{"sequence": "GAACATGGACTTTGAACCTCTCTTCTTTTTGCCTAGGGAGATTAGAGTATCGGTCGA", "binding signal": 7.93}
{"sequence": "CCCCACTTCCTGACTTGGCCTGAACCAGTTGCCTAGGGAGATTAGAGTATCGGTCGA", "binding signal": 0.602}
{"sequence": "ATTTTGGACTTTGTGCAAATGGAAAATTGTGCCTAGGGAGATTAGAGTATCGGTCGA", "binding signal": 3.52}
{"sequence": "TTGAACCTTGGGTCTGTAATCTCACAACTCGCCTAGGGAGATTAGAGTATCGGTCGA", "binding signal": 1.98}
{"sequence": "AGTGCTGCATGCAAAAAGGCTGACCTTTGAGCCTAGGGAGATTAGAGTATCGGTCGA", "binding signal": 8.62}
{"sequence": "ATTCCCTCCAGCAGGGGATGCCCTTTGACCGCCTAGGGAGATTAGAGTATCGGTCGA", "binding signal": 9.35}
{"sequence": "CCTCAATGCTATCTCCCAGTTCTTTTGACCGCCTAGGGAGATTAGAGTATCGGTCGA", "binding signal": 2.7}
{"sequence": "GGTTGCCCAGGGAGAGCTGGACTTTCATCTGCCTAGGGAGATTAGAGTATCGGTCGA", "binding signal": 5.54}
{"sequence": "TATTTGCTCACCAGTGACCAATAATGTAATGCCTAGGGAGATTAGAGTATCGGTCGA", "binding signal": 0.199}
{"sequence": "ATTCACATCTCCAGTTCCAAAGTCCAGGTGGCCTAGGGAGATTAGAGTATCGGTCGA", "binding signal": 6.55}
{"sequence": "ACCCCACTTTGGTTCACCGCTCACTGCTCCGCCTAGGGAGATTAGAGTATCGGTCGA", "binding signal": -0.611}
{"sequence": "AGTCTTGAGTCCCAAAGTCCAAAGGCAGTCGCCTAGGGAGATTAGAGTATCGGTCGA", "binding signal": 3.61}
{"sequence": "TAGACATAGGTTATAAACTTGTTTGGGATTGCCTAGGGAGATTAGAGTATCGGTCGA", "binding signal": 0.308}
{"sequence": "GGTCAATGTGCACATTCGAAGTTTTGCTCCGCCTAGGGAGATTAGAGTATCGGTCGA", "binding signal": 1.65}
{"sequence": "AGCCGTCTGGTAAATTTCTAACACTCCCCAGCCTAGGGAGATTAGAGTATCGGTCGA", "binding signal": 2.15}
{"sequence": "GCCTGCCCCTCTGACCTCTCCTCCTACCTTGCCTAGGGAGATTAGAGTATCGGTCGA", "binding signal": 3.39}
{"sequence": "GTCACTGCTCAAAAACACTCAGTTAATTATGCCTAGGGAGATTAGAGTATCGGTCGA", "binding signal": -0.0424}
{"sequence": "AGACTCAGCATGTCTTCTGACCTTTGGCAAGCCTAGGGAGATTAGAGTATCGGTCGA", "binding signal": 6.98}
{"sequence": "GGTTGTCAGACTGGTGTAGTGGGGAGGGCAGCCTAGGGAGATTAGAGTATCGGTCGA", "binding signal": 1.35}
{"sequence": "TAGACTTTGGACCTGGCCTGCGGGGTCAGGGCCTAGGGAGATTAGAGTATCGGTCGA", "binding signal": 6.35}
{"sequence": "CCATCAGTGGACTTTGACCTTGTTTTCAATGCCTAGGGAGATTAGAGTATCGGTCGA", "binding signal": 9.54}
{"sequence": "GGACTTGATCCATTCTACCCCTGTGGTTGAGCCTAGGGAGATTAGAGTATCGGTCGA", "binding signal": 2.5}
{"sequence": "CCAGTGAGACCCATTTTGGACTTTGACCTCGCCTAGGGAGATTAGAGTATCGGTCGA", "binding signal": 11.8}
{"sequence": "ACCCACCCACACCTCCCCTTTGTTTAACTTGCCTAGGGAGATTAGAGTATCGGTCGA", "binding signal": 2.79}
{"sequence": "AGTTTTGCAACATACTGAAAAAGGGTTGTGGCCTAGGGAGATTAGAGTATCGGTCGA", "binding signal": 1.23}
{"sequence": "TGCAAGTTACCTTGGGGTCAAAGTACATCCGCCTAGGGAGATTAGAGTATCGGTCGA", "binding signal": 9.54}
{"sequence": "CACCTGTGTCAACATGGACTTTGTTGTTTGGCCTAGGGAGATTAGAGTATCGGTCGA", "binding signal": 4.99}
{"sequence": "TACATTGAACTTTGAACACCTCTTCTTTCTGCCTAGGGAGATTAGAGTATCGGTCGA", "binding signal": 5.51}
{"sequence": "TTTTCCTTGGCTGTGCTGCCCTTTGCCCTTGCCTAGGGAGATTAGAGTATCGGTCGA", "binding signal": 8.52}
{"sequence": "AATTCTCATGGAGGACTTTGGCCTTTTGTGGCCTAGGGAGATTAGAGTATCGGTCGA", "binding signal": 6.71}
{"sequence": "CAGCCTTTGGACTTTGAACTGCAACATCAGGCCTAGGGAGATTAGAGTATCGGTCGA", "binding signal": 8.89}
{"sequence": "CTTGAGTCCAGGAGTGCAAAGCTGCTATGAGCCTAGGGAGATTAGAGTATCGGTCGA", "binding signal": -0.723}
{"sequence": "TTCTTCCTGTTTGACCTTCGAACCCTTGCCGCCTAGGGAGATTAGAGTATCGGTCGA", "binding signal": 9.64}
{"sequence": "AAGAAACTCGTGGCATTTTTGCCCCTGCCCGCCTAGGGAGATTAGAGTATCGGTCGA", "binding signal": 3.61}
{"sequence": "GACAAAGGTCATTCATGTGCAGGTTGGAATGCCTAGGGAGATTAGAGTATCGGTCGA", "binding signal": 3.11}
{"sequence": "GGACTTTGGTGTCTGACAGATAAGATTTGGGCCTAGGGAGATTAGAGTATCGGTCGA", "binding signal": 2.62}
{"sequence": "ATTGGCCCTTTGACCTTTAATCAAGGGCTGGCCTAGGGAGATTAGAGTATCGGTCGA", "binding signal": 5.91}
{"sequence": "ATACCCATTCACATGACCTTTGTCCGTTCCGCCTAGGGAGATTAGAGTATCGGTCGA", "binding signal": 7.49}
